Compounds with a hit are over-represented: about 2.9% of the library has one in this group of screens.
B2AR arrestin: agonists driving beta-arrestin recruitment to human beta2-adrenergic receptor. P07550. beta-arrestin recruitment to beta2AR, cell-based reporter. Potency, µM (titrated, usually from 46.1 µM), for inactives: top-dose activation, hits mostly activators. 0.02% of 330,000 active. AID 492947; active = well fitted activation curve with a large enough effect; inconclusive = small, poorly fitted or top-dose-only effect;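 note: potency is the fitted concentration of half-maximal effect; 0% = DMSO controls and full agonism = EC100 isoproterenol or metaproterenol; nearly all actives have a fitted effect of over 65% in size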
TSHR antagonist: blocks TSH signaling through the human TSH receptor; P16473; 0.2% of 330,000 active; activity change, negative = inhibition, % at 11.5 µM; TSHR-expressing cells, TSH-stimulated cAMP HTRF, 2 h; stronger effect = lower value; AID 504810;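 active = activity change below a set negative limit, meaning inhibition stronger than a set level, cut at about -70% in these data; inconclusive = activity change between two set negative limits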; note: % is set by controls: 0 for no effect and ±100 for the full control effect
Target sequence (P16473 whole entry, looked up): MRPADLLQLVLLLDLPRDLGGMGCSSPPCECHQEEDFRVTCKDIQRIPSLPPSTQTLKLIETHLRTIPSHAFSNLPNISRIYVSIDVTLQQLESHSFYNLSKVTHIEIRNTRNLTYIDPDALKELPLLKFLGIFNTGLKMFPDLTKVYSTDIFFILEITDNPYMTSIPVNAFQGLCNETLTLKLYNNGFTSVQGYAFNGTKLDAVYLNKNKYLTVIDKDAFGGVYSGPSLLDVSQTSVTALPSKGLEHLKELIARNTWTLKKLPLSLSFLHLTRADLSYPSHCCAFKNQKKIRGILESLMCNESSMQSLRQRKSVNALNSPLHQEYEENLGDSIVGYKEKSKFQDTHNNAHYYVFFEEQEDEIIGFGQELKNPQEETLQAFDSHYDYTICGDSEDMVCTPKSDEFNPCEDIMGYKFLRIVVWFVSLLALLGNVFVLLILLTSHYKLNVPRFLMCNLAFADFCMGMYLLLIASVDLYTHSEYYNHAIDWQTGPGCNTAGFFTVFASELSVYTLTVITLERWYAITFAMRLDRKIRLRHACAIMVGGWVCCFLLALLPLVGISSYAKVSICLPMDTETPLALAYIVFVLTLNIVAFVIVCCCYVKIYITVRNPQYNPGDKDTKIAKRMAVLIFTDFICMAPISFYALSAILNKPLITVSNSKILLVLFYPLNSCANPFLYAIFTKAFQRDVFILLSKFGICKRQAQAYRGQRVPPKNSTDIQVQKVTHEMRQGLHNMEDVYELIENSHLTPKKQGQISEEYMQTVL
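Competitive HTRF cAMP read-out (cryptate anti-cAMP antibody, cAMP-d2; 30 min, room temperature) in freshly harvested TSHR cells. Compounds added before TSH at EC80 (4nM final), followed by 2 hours' incubation at 37 deg C.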
D3 ag: agonists of human D3 dopamine receptor; D3R DiscoveRx beta-arrestin cells, luminescence, 90 min; max activation, %; P35462; AID 652048; 0.58% of 410,000 active; in the data active = max activation above about 30%; note: 0% is about no effect
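Cells at 1500/well, incubated overnight, then treated with pinned compounds (dopamine as control) for 90 min at 37 degrees C. DiscoveRx reagent added for 30 - 60 minutes at room temperature; luminescence read.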
DRD3 antagonist: antagonists of human D3 dopamine receptor. D3R cells, DiscoveRx beta-arrestin luminescence, antagonist mode; stronger effect = lower value. 2.5% of 360,000 active. AID 652054. max response, negative = inhibition, %. P35462; in the data active = max response below about -50%; inconclusive = no clear call, values can overlap the other calls; note: % is set by controls: 0 for no effect and ±100 for the full control effect
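Cells expressing the human receptor were seeded at 1500 cells/well, incubated overnight at 37 degrees C in 5% CO2, then exposed to library compounds with dopamine controls for 90 minutes at 37 degrees C before luminescent detection.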
* = called active by the depositor; u = inconclusive; x = not tested or not shown; ! = not active in a repeat.

SMILES | B2AR arrestin | TSHR antagonist | D3 ag | DRD3 antagonist
OCCN1CCN(c2ncnc3c2c(-c2ccccc2)cn3-c2ccc(F)cc2)CC1 | 0% | 0 | -20 | -75*
Cc1ccc2scc(N3CCc4ccccc4C3)c(=O)c2c1 | x | x | -18 | x
CC1CCN(CCCOc2ccc(OCc3ccccc3)cc2)CC1 | 0% | 14 | 0 | -70*
O=C(OCc1cc(=O)n2nc(-c3cccs3)sc2n1)c1ccccc1Cl | x | x | -2 | x
Cc1ccc(CNC(=O)[C@H]2O[C@@H](n3ccc(N)nc3=O)[C@H](O)[C@@H]2O)o1 | x | x | -24 | -126*
C=CCOc1ccc(C2C(C(=O)c3cccs3)=C(O)C(=O)N2c2nnc(C)s2)cc1 (stereo not given) | x | x | -13 | -63*
O=C(CCC(=O)N1CCSc2ccccc21)NCc1ccccc1Cl | x | x | -14 | x
N#Cc1ccccc1NC(=O)C(=O)NCC(c1cccnc1)N1CCN(c2ccccc2)CC1 (stereo not given) | x | x | -15 | x
O=S(=O)(c1cccc(C(F)(F)F)c1)N(CCCN1CCOCC1)Cc1cccs1 | -1% | 9 | -19 | -80*!
S=C(c1ccc(Br)cc1)N1CCN(Cc2ccccc2)CC1 | 0% | 10 | -44 | -78*
CCc1cccc(NC(=O)Cn2c(=O)n(CCCCCC(=O)NCc3ccc(F)cc3)c(=O)c3sccc32)c1 | x | x | -9 | x
Cc1ccc(-n2c(=O)[nH]c3cc(C(=O)NCc4ccccc4)ccc3c2=O)cc1 | x | x | 2 | x
COC(=O)c1ccccc1NC(=O)C1CCCN(c2nnc(C)c3c(C)n(-c4ccccc4)nc23)C1 (stereo not given) | x | x | 1 | x
CCOC(=O)c1c(-c2ccc(C)cc2)csc1NC(=O)c1nc(SC(C)C)ncc1Cl | x | x | 8 | x
O=C(CNS(=O)(=O)c1ccc(F)cc1)Nc1ccc(C(F)(F)F)cc1 | 0% | -10 | 5 | 11
C/C=C(\C)C(=O)OC1[C@H](OC(C)=O)C2(CO)C(CC1(C)C)C1=CCC3C4(C)CCC(O[C@@H]5O[C@H](C(=O)O)[C@@H](O[C@@H]6O[C@H](CO)[C@@H](O)[C@H](O)[C@H]6O)[C@H](O)[C@H]5O[C@H]5O[C@H](CO)[C@@H](O)[C@H](O)[C@H]5O)[C@](C)(CO)C4CCC3(C)[C@]1(C)C[C@H]2O (stereo not given in full) | x | x | -44 | -121*
Cc1ccc(C23CC4CC(CC(C(=O)N5CCN(C)CC5)(C4)C2)C3)cc1 | 0% | -4 | -20 | -55*
CC(=O)NC(NC(=S)Nc1ccc(N=Nc2ccccc2C)cc1C)C(Cl)(Cl)Cl (stereo not given) | 0% | 6 | -1 | -81*
O=[N+]([O-])c1ccc(O)c2cccnc12 | 0% | -8 | -3 | -26
S=c1[nH]ncn1/N=C/c1ccc(Br)cc1 | 0% | -3 | -10 | -109*
COc1ccc(C2=C(N3CCN(c4cccc(C)c4)C(C)C3)c3ccccc3C2=O)cc1 (stereo not given) | x | x | 10 | x
Oc1ccc(C(=S)N2CCN(Cc3ccccc3)CC2)cc1 | 0% | -6 | -6 | -7
Cc1cccc(C)c1NC(=O)C(NC(=O)c1ccccn1)c1ccc([N+](=O)[O-])cc1 (stereo not given) | 0% | 0 | -5 | -52*
CCC(C)NC(=O)C1c2ccccc2C(=O)N1Cc1cc(OC)ccc1OC (stereo not given) | -1% | 0 | 1 | -7
Cc1cccc(N2CCn3c2nc2c3c(=O)n(CCCc3ccccc3)c(=O)n2C)c1 | x | x | -14 | x
SMILES | B2AR arrestin | TSHR antagonist | D3 ag | DRD3 antagonist
O=C(O)c1ccc(-n2nc(-c3ccccc3O)nc2-c2ccccc2O)cc1 | x | x | 2 | x
Cc1ccc(Cl)cc1N1CCN(S(=O)(=O)c2ccc3c(c2)CC(C)N3C(=O)C2CCC2)CC1 (stereo not given) | x | x | -11 | x
Cn1c(=S)n(/N=C/c2ccc3c(c2)OCO3)c2ccccc21 | -1% | -15 | -3 | -6
CCOc1ccc(OCCOCCN2CCCC2)cc1 | 0% | 0 | 6 | 6
CC(=O)OCCNc1cc(SCc2ccco2)c2nonc2c1[N+](=O)[O-] | 3% | -15 | -1 | u
O=[N+]([O-])c1cc(Br)c(O)c(/C=N/Nc2nnnn2-c2cccc3ccccc23)c1 | 0% | -75* | -53 | -85*
COc1cc(/C=C/C(=O)OCC(=O)NC(=O)NC(C)C)ccc1OCC#N | 0% | -3 | 19 | 2
CCCCCCc1cc2cc(C(=O)OCC)c(=O)oc2cc1O | 0% | -6 | 4 | 5
N/C(=N\OC(=O)c1ccc(Cl)c([N+](=O)[O-])c1)c1ccccc1 | 3% | -23 | 2 | -65*
O=[N+]([O-])c1ccc(/C=N/n2c(-c3cccnc3)n[nH]c2=S)cc1 | 2% | 6 | -15 | -56*
Cc1ccc(CNC(=O)c2ccc3c(c2)nc2n3CCCC2)cc1 | x | x | -11 | x
CN1CCN(c2nc(-c3cccs3)cc(C(F)(F)F)n2)CC1 | -1% | 7 | -5 | -94*
Cc1cccc(NC(=O)CSc2nnc3scc(-c4ccccc4)n23)c1 | x | x | 2 | x
COc1cc(/C=C/C(=O)c2ccc([N+](=O)[O-])o2)ccc1O | 0% | u | -31 | -98*
COc1ccc(-c2noc(CNC(=O)c3ccccc3Br)n2)cc1 | x | x | 0 | x
Cc1c(OCC(=O)NCC(O)c2ccccc2)ccc2c(-c3ccccc3)cc(=O)oc12 (stereo not given) | 5% | 6 | 33* | 35
CC(C)COc1ccc(C(=O)Nc2nnc(S(=O)(=O)N(C)Cc3ccco3)s2)cc1 | x | x | -2 | x
Cc1cc(C)c(S(=O)(=O)NCCS(=O)(=O)N2CCN(c3ccccc3)CC2)c(C)c1 | x | x | -8 | x
CCn1c(SCC(=O)Nc2ccc(C(C)=O)cc2)nc2nc3c(cc2c1=O)CCCC3 | 0% | 0 | 30* | 44
O=C(CCCCn1c(=O)c2ccccc2n(Cc2ccccc2)c1=O)NC1CCN(Cc2ccccc2)CC1 | 0% | 13 | -20 | -58*
CCN(CC)c1ccc(/C=N/N2CCN(Cc3ccc(C)cc3)CC2)c(O)c1 | -1% | -7 | -67 | -59*
COc1cccc(C=NCC(C)N=Cc2cccc(OC)c2O)c1O (stereo not given) | -1% | -2 | -10 | -103*
CC(C)Cn1c(CCCNC(=O)c2ccc(F)cc2)nc2ccccc21 | 0% | -5 | -10 | -4
COc1cccc(CNC(=O)CNS(=O)(=O)c2ccc3nc(C)sc3c2)c1 | x | x | 0 | x
O=C(CS(=O)c1ccc(C(F)(F)F)cc1[N+](=O)[O-])Oc1ccccc1 (stereo not given) | 0% | -71* | -16 | u
SMILES | B2AR arrestin | TSHR antagonist | D3 ag | DRD3 antagonist
COc1ccc(NC(=O)C2Cc3c(-c4cccc(C(N)=O)c4)ccnc3O2)cc1OC (stereo not given) | x | x | 39* | 0
COc1cc(C)c(/C=C(\C#N)C(=O)Nc2ccc(C)cc2)cc1C(C)C | 0% | 4 | -43 | u
O=c1c(=O)n(-c2ccc(F)c(F)c2)ccn1Cc1ccc(F)cc1Cl | x | x | 1 | x
O=C1C=CC(=O)N1c1ccccc1N1C(=O)C=CC1=O | x | x | -38 | -113*
O=c1nc2ccccc2c2n1CC(CN1CCN(C(c3ccccc3)c3ccccc3)CC1)N2 (stereo not given) | 0% | 1 | -10 | -77*
Cc1nn(CC(=O)NCCc2ccccc2Cl)c(=O)c2nn(-c3ccccc3)c(C)c12 | x | x | -10 | x

Source: PubChem BioAssay
